Assay [1] is described as follows: ATG_GLI_CIS: Attagene CIS-FACTORIAL HepG2 Assay for human Zinc Finger Protein GLI1 (AID 2282945). The note with it: HepG2, Attagene cis-factorial reporter mRNA, GLI element; actives raise or lower the signal. A digest of the protocol: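 HepG2 cells transiently transfected with cis-promoter multiplexed reporter units report endogenous transcription factor activity. After 24 h chemical exposure, reporter mRNA was quantified by RT-PCR, 6-FAM labelling, HpaI digestion and capillary electrophoresis, with bidirectional fitting against DMSO.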

For assay [2], the target named is Bile acid receptor (Homo sapiens) (UniProt Q96RI1). Kind of assay: ATG_IR1_CIS: Attagene CIS-FACTORIAL HepG2 Assay for human Nuclear Receptor Subfamily 1 Group H Member 4 (NR1H4), IR1 submotif (AID 2282946). The settings on record: IR1 reporter transcription, actives raise or lower the signal. The essentials:
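Transient MRTU transfection, HepG2; 24 h dosing; RNA → RT-PCR → 6-FAM primer extension → HpaI digest → capillary electrophoresis fluorescence. Gain/loss of signal fitted relative to DMSO.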

Assay [3] is described as follows: ATG_GRE_CIS: Attagene CIS-FACTORIAL HepG2 Assay for human Glucocorticoid Response Elements (GRE) (AID 2282947). The note with it: HepG2 GRE cis-reporter, Attagene multiplex mRNA; actives raise or lower the signal. A digest of the protocol:
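Following 24 h chemical exposure of transiently transfected HepG2 cells, total RNA was reverse-transcribed and reporter cDNA amplified, fluorescently labelled and sized by capillary electrophoresis. Signal gain or loss was fitted relative to DMSO vehicle.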

A short description of assay [4]: ATG_ISRE_CIS: Attagene CIS-FACTORIAL HepG2 Assay for human Interferon Regulatory Factor 1 (IRF1) binding to an Interferon-Stimulated Response Element (ISRE) (AID 2282948). The note with it: HepG2 ISRE cis-reporter (Attagene), mRNA transcription readout; actives raise or lower the signal. The essentials:
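Transfected HepG2 (multiple reporter transcription units, cis elements) dosed 24 h. RNA → oligo(dT) RT → PCR → 6-FAM primer extension → HpaI → CE. DMSO = negative control/baseline.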

The nature of assay [5]: ATG_M_32_CIS: Attagene CIS-FACTORIAL HepG2 Assay for M32 Transcription Factor (Internal Marker) (AID 2282949).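 Further: background control marker of the multiplexed CIS panel rather than a real target.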 The settings on record: HepG2 Attagene cis-factorial M32 reporter, mRNA; actives raise or lower the signal. A digest of the protocol:
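Fluorescent capillary electrophoresis peaks of HpaI-digested, FAM-labelled RT-PCR reporter products give the signal. Source: transiently transfected human liver HepG2 cells, 24 h after chemical dosing; bidirectional fitting against DMSO.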

A short description of assay [6]: ATG_M_06_CIS: Attagene CIS-FACTORIAL HepG2 Assay for M06 Transcription Factor (Internal Marker) (AID 2282950). The note with it: HepG2 Attagene CIS-FACTORIAL M06 internal marker reporter; actives raise or lower the signal. A digest of the protocol: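 Measured 24 h post-dosing in transiently transfected HepG2 cells, this internal-marker endpoint reports reporter mRNA via RT-PCR with fluorescent primer extension and capillary electrophoresis. DMSO served as negative control and baseline for bidirectional fitting.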

For assay [7], the target named is Hypoxia-inducible factor 1-alpha (Homo sapiens) (UniProt Q16665). Kind of assay: ATG_HIF1a_CIS: Attagene CIS-FACTORIAL HepG2 Assay for human Hypoxia Inducible Factor 1 (HIF1A) (AID 2282951). The note with it: HepG2 Attagene cis-factorial HIF1a reporter transcription; actives raise or lower the signal. A digest of the protocol: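 Endogenous-TF cis reporter readout, human HepG2 cells, 24 h incubation; mRNA detected via RT-PCR and capillary electrophoresis fluorescence; DMSO-normalised bidirectional fitting.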
Sequence of Hypoxia-inducible factor 1-alpha (Homo sapiens) (Q16665 whole entry, looked up): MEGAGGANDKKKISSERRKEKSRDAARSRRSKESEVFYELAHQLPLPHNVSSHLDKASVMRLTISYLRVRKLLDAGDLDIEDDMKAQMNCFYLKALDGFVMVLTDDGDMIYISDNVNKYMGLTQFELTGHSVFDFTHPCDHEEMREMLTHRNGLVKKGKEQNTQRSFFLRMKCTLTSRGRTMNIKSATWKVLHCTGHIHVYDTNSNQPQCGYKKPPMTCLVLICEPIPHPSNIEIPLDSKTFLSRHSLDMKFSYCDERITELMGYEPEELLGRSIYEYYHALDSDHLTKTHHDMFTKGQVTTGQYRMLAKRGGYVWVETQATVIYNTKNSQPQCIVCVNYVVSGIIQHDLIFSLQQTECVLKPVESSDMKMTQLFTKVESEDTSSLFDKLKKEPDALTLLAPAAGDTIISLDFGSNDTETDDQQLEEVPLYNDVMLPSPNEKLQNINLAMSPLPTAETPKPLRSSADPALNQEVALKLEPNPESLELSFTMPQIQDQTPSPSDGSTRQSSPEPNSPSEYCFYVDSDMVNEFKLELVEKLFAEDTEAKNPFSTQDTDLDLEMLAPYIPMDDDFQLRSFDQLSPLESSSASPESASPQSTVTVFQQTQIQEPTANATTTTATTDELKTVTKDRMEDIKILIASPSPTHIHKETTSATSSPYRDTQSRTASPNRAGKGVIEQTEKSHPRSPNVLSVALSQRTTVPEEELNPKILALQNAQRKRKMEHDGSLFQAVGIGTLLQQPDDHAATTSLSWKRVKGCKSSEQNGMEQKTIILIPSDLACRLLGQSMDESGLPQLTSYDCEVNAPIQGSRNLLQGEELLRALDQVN

The target in assay [8] is Hepatocyte nuclear factor 6 (Homo sapiens) (UniProt Q9UBC0). In words: ATG_HNF6_CIS: Attagene CIS-FACTORIAL HepG2 Assay for human Hepatocyte Nuclear Factor 6 (HNF6) (AID 2282952). The note with it: HepG2 Attagene cis-factorial HNF6 reporter transcription; actives raise or lower the signal. The essentials:
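Cells are HepG2 carrying transiently transfected cis-promoter reporter units. Treatment lasts 24 h, after which reporter transcripts are reverse-transcribed, amplified, FAM-labelled and sized by capillary electrophoresis. DMSO serves as baseline.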

The target in assay [9] is Heat shock factor protein 1 (Homo sapiens) (UniProt Q00613). In words: ATG_HSE_CIS: Attagene CIS-FACTORIAL HepG2 Assay for human Heat Shock Transcription Factor 1 (HSE) (AID 2282953). The note with it: HepG2 HSE cis-reporter, Attagene RNA transcription; actives raise or lower the signal. A digest of the protocol: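 Reporter mRNA induction in HepG2 is measured 24 h after dosing, using transiently transfected multiplexed cis-regulated reporter units. Signal comes from capillary electrophoresis of labelled RT-PCR products, with DMSO as negative control.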
Sequence of Heat shock factor protein 1 (Homo sapiens) (Q00613 whole entry, looked up): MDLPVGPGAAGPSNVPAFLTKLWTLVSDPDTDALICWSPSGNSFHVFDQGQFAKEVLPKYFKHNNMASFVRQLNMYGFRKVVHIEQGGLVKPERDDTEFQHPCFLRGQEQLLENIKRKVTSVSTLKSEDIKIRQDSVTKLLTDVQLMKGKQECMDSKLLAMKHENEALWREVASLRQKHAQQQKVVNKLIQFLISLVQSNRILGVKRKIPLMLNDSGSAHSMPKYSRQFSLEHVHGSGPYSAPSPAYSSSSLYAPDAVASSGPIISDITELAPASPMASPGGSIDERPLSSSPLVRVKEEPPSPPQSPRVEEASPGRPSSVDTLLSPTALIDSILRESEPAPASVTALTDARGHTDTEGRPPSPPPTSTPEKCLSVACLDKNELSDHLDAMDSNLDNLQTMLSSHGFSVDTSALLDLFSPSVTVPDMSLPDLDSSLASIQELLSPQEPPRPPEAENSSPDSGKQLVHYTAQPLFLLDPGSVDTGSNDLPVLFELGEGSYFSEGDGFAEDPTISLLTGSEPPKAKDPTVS

A short description of assay [10]: ATG_MRE_CIS: Attagene CIS-FACTORIAL HepG2 Assay for human Metal Responsive Element (MRE) (AID 2282954). The settings on record: HepG2 MRE cis-reporter transcription, Attagene multiplex; actives raise or lower the signal. A digest of the protocol: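 Step one: transfect HepG2 with cis-regulated reporter units. Step two: dose 24 h. Step three: isolate RNA, RT-PCR, 6-FAM label, HpaI digest, capillary electrophoresis. Fit bidirectionally to DMSO.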

Usually AC50 stands for the concentration at which the activity in the assay is half-maximal.

The source made the active and inactive calls. How the source made its calls: active means hit-call score of the fitted dose curve at least 0.9, where 1 is the maximum; inactive means score below 0.9.

Sequence of Bile acid receptor (Homo sapiens) (Q96RI1 whole entry, looked up): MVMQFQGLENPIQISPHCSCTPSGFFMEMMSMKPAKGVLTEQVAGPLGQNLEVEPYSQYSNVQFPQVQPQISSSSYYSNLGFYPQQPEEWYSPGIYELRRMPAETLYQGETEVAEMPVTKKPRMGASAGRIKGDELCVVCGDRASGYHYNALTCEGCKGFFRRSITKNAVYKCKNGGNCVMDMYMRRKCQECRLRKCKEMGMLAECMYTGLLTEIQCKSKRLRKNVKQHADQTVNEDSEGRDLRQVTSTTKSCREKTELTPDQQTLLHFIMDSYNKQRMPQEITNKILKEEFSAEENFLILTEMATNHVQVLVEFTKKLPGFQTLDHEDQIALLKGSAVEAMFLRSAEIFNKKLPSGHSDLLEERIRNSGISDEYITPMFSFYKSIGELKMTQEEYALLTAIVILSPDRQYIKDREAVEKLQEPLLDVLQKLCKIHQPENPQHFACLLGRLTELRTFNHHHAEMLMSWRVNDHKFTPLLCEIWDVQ
Sequence of Hepatocyte nuclear factor 6 (Homo sapiens) (Q9UBC0 whole entry, looked up): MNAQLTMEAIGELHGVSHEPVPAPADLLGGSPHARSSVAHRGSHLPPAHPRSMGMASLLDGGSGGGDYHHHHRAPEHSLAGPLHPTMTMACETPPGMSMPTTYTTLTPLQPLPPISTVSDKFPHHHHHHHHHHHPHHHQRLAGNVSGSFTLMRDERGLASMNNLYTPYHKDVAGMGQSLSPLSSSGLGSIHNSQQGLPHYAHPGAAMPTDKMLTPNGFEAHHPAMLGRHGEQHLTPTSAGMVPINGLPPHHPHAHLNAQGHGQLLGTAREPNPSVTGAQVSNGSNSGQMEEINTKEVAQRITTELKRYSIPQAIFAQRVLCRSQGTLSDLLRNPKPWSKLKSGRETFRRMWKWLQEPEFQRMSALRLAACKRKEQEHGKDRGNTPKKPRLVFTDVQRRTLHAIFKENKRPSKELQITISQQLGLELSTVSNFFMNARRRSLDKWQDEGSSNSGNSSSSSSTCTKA

`CO/N=C(/C1=NOCCO1)c1ccccc1Oc1ncnc(Oc2ccccc2Cl)c1F`: the result in assay [1], in assay [2], in [3], in [5], in assay [6] and in [7] was inactive. For the same compound, the compound was called inactive in [8]. Further, the AC50 in assay [4] was 4.82 µM (active); in [9], 17.8 µM (active); in assay [10], 8.64 µM (active).

With `CC(C)C1(C)N=C(c2ncccc2C(=O)O)NC1=O` (stereo not given), the result in assay [1], in assay [2], in assay [3], in [4], in [5] and in assay [7] was inactive. For the same compound, the compound was called inactive in [8], in [9] and in assay [10].

For `Cc1c(COC(=O)[C@@H]2[C@H](/C=C(\Cl)C(F)(F)F)C2(C)C)cccc1-c1ccccc1`, the call in assay [1], in assay [2], in assay [4], in assay [5], in assay [6] and in assay [7] was inactive. The outcome in assay [8], in assay [9] and in assay [10] was inactive.

Take `Cc1cc(C)nc(Nc2ccccc2)n1`: the compound was called inactive in assay [1], in assay [3], in assay [4], in [5], in assay [7] and in assay [8]. In assay [10], the call was inactive.

As for `CCCN(CC)CC1COC2(CCC(C(C)(C)C)CC2)O1` (stereo not given), the result in [1], in assay [3], in assay [4] and in assay [5] was inactive. Besides, the AC50 in assay [7] was 22.7 µM (active); in assay [8], 50 µM (active); in assay [9] it was 60.3 µM (active); in assay [10], 50 µM (active).

On to `CCCCC(C#N)(Cn1cncn1)c1ccc(Cl)cc1` (stereo not given), for which the outcome in [1], in [3], in [4], in [5], in assay [7] and in assay [8] was inactive. The compound was classed as inactive in [9] and in assay [10].

For `COP(=O)(OC)O/C(C)=C/C(=O)N(C)C`, the result in [1], in assay [4], in assay [5], in assay [7], in assay [8] and in assay [9] was inactive. In assay [10], the outcome was inactive.

With `COP(=S)(OC)SCn1nnc2ccccc2c1=O`, the compound was called inactive in [1], in assay [4], in assay [5], in assay [7], in [8] and in [9]. In addition, the AC50 in [10] was 17.3 µM (active).

Take `CC(C)Nc1nc(Cl)nc(NC(C)C)n1`: the compound was called inactive in [1], in assay [4], in [5], in assay [6], in assay [7] and in assay [8]. Besides, the outcome in assay [9] and in [10] was inactive.

With `CS(=O)(=O)c1cc(C(F)(F)F)ccc1C(=O)c1cnoc1C1CC1`, the call in assay [1], in assay [3], in [4], in assay [5], in [6] and in assay [7] was inactive. For the same compound, the result in assay [8], in [9] and in assay [10] was inactive.

Regarding `N#Cc1c(Cl)cccc1Cl`, the result in assay [1], in assay [3], in assay [4], in [5], in assay [7] and in assay [8] was inactive. Also, the result in assay [9] and in [10] was inactive.

As for `O=c1n(Cl)c(=O)n(Cl)c(=O)n1Cl`, the compound was classed as inactive in assay [1], in assay [3], in assay [4], in [5], in [7] and in [8]. The call in [9] and in [10] was inactive.

Take `CC(C)Oc1cccc(NC(=O)c2ccccc2C(F)(F)F)c1`: the call in assay [1], in assay [3], in assay [4], in assay [5], in assay [7] and in [8] was inactive. Besides, the result in [9] was inactive. Also, in assay [10], the AC50 is 28.7 µM (active).

On to `CC(C)(C)C(=O)C(Oc1ccc(Cl)cc1)n1cncn1` (stereo not given), for which the compound was classed as inactive in assay [1], in assay [3], in assay [4], in assay [5], in [6] and in assay [7]. In addition, the outcome in assay [8], in assay [9] and in assay [10] was inactive.

With `CCSC(=O)N1CCCCCC1`, the compound was called inactive in assay [1], in assay [4], in assay [5], in [6], in [7] and in assay [8]. Moreover, the call in [9] and in assay [10] was inactive.

For the compound `Clc1nc(Cl)nc(Nc2ccccc2Cl)n1`, the compound was called inactive in assay [1], in assay [3], in [4], in [5], in assay [7] and in [8]. Further, the compound was called inactive in [9] and in assay [10].

As to `CCNP(=S)(OC)O/C(C)=C/C(=O)OC(C)C` (stereo not given), the call in assay [1], in assay [3], in [4], in [5], in [7] and in assay [8] was inactive. Besides, the compound was called inactive in [9] and in assay [10].

Take `Nc1c(Cl)c(Cl)nc(C(=O)O)c1Cl`: the outcome in assay [1], in [3], in [4], in assay [5], in assay [7] and in assay [8] was inactive. Further, the compound was classed as inactive in assay [9] and in [10].

For `Cc1ccc(N=CN(C)C=Nc2ccc(C)cc2C)c(C)c1`, the outcome in assay [1], in assay [3], in assay [4], in assay [5], in [7] and in assay [8] was inactive. The call in assay [9] and in assay [10] was inactive.

These data come from PubChem BioAssay (EPA / NIEHS).
